{"source": "the antibiotic and cytotoxicity screens of Wong et al. (2023)", "note": "Hit rate of the full screen: of about 39,000 compounds, about 3,300 (8.5%) were called active. The full list was thinned out, with actives kept by preference."}
{"test_system": "HepG2", "test": "cytotoxicity call (relative viability < 0.9)", "details": "10 µM"}
{"smiles": "C[C@@H]1CN([C@H](C)CO)C(=O)c2cc(NC(=O)Nc3ccc(C(F)(F)F)cc3)ccc2O[C@H]1CN(C)C(=O)Nc1ccc2c(c1)OCO2", "cytotoxicity call": "inactive"}
{"smiles": "CONC(=O)Nc1ccc(-c2sc3c(c2CN(C)Cc2ccccc2)c(=O)n(-c2ccccc2)c(=O)n3Cc2c(F)cccc2F)cc1", "cytotoxicity call": "inactive"}
{"smiles": "O=C(C[C@H]1CC[C@@H](NS(=O)(=O)c2ccc(F)cc2)[C@@H](CO)O1)NCc1ccc(Cl)c(Cl)c1", "cytotoxicity call": "inactive"}
{"smiles": "COc1ccccc1NC(=O)N(C)C[C@H]1Oc2ncc(C#CC(C)C)cc2C(=O)N([C@H](C)CO)C[C@H]1C", "cytotoxicity call": "inactive"}
{"smiles": "COc1ccc(NC(=O)Nc2ccc3c(c2)C(=O)N([C@@H](C)CO)C[C@H](C)[C@H](CN(C)C(=O)NC2CCCCC2)OCCCC[C@@H](C)O3)cc1", "cytotoxicity call": "inactive"}
{"smiles": "C[C@@H]1CN([C@@H](C)CO)C(=O)c2cc(NC(=O)Nc3ccc(C(F)(F)F)cc3)ccc2O[C@@H](C)CCCCO[C@@H]1CN(C)C(=O)NC1CCCCC1", "cytotoxicity call": "inactive"}
{"smiles": "C[C@H](CO)N1C[C@H](C)[C@@H](CN(C)S(=O)(=O)c2ccccc2)Oc2ccc(NC(=O)CCC(F)(F)F)cc2CC1=O", "cytotoxicity call": "inactive"}
{"smiles": "COc1cccc(OC)c1C(=O)NC1C(=O)N2C1SC(C)(C)C2C(=O)[O-].[Na+]", "note": "(centres undefined)", "cytotoxicity call": "inactive"}
{"smiles": "C[C@@H]1CN([C@@H](C)CO)C(=O)c2cc(NC(=O)Nc3ccc4c(c3)OCO4)ccc2O[C@@H]1CN(C)Cc1ccc(-c2ccccc2)cc1", "cytotoxicity call": "active"}
{"smiles": "C[C@@H]1CN([C@@H](C)CO)C(=O)Cc2cc(NC(=O)Cc3ccccc3)ccc2O[C@H]1CN(C)Cc1ccc(-c2ccccc2)cc1", "cytotoxicity call": "inactive"}
{"smiles": "C[C@@H]1CN([C@@H](C)CO)C(=O)Cc2cc(NC(=O)Nc3ccc(F)cc3)ccc2O[C@@H]1CN(C)Cc1ccc(Cl)c(Cl)c1", "cytotoxicity call": "active"}
{"smiles": "Nc1nc(Cl)nc(Cl)n1", "cytotoxicity call": "inactive"}
{"smiles": "CC(C)NC(=O)Nc1ccc2c(c1)C(=O)N([C@H](C)CO)C[C@@H](C)[C@@H](CN(C)S(=O)(=O)c1cn(C)cn1)OCCCC[C@H](C)O2", "cytotoxicity call": "inactive"}
{"smiles": "C[C@H](CO)N1C[C@H](C)[C@H](CN(C)S(=O)(=O)c2ccc(F)cc2)Oc2ccc(NS(C)(=O)=O)cc2C1=O", "cytotoxicity call": "inactive"}
{"smiles": "C[C@H]1CN([C@@H](C)CO)C(=O)Cc2cc(NC(=O)Cn3cnnn3)ccc2O[C@@H]1CN(C)C(=O)Nc1ccc(C(F)(F)F)cc1", "cytotoxicity call": "inactive"}
{"smiles": "C[C@H](CO)N1C[C@H](C)[C@@H](CN(C)S(=O)(=O)c2ccc(F)cc2)Oc2ccc(NC(=O)CCCN(C)C)cc2CC1=O", "cytotoxicity call": "inactive"}
{"smiles": "C(=N\\Cc1cccnc1)/c1c2ccccc2cc2ccccc12", "cytotoxicity call": "active"}
{"smiles": "COc1ccc([C@@H](NC(=O)C2CCN(Cc3ccc(Oc4ccccc4)cc3)CC2)c2ccccn2)cc1", "cytotoxicity call": "inactive"}
{"smiles": "C[C@@H]1CN([C@@H](C)CO)C(=O)Cc2cc(NC(=O)Nc3ccc(C(F)(F)F)cc3)ccc2O[C@H]1CN(C)CC1CCCCC1", "cytotoxicity call": "active"}
{"smiles": "CC12CC3CC(C)(C1)CC(N)(C3)C2.Cl", "cytotoxicity call": "active"}
{"smiles": "Cc1ccc(S(=O)(=O)N(C)C[C@H]2Oc3ccc(NS(=O)(=O)c4cn(C)cn4)cc3CC(=O)N([C@@H](C)CO)C[C@@H]2C)cc1", "cytotoxicity call": "inactive"}
{"smiles": "N[C@@H](Cn1ccc(=O)n(Cc2ccccc2C(=O)O)c1=O)C(=O)O", "cytotoxicity call": "inactive"}
{"smiles": "C[C@@H]1CN([C@H](C)CO)C(=O)Cc2cc(NC(=O)Nc3cccc4ccccc34)ccc2O[C@@H]1CN(C)Cc1ccc(Oc2ccccc2)cc1", "cytotoxicity call": "active"}
{"smiles": "O=C(CSc1nnc(-c2ccccc2)n1C1CCCCC1)Nc1ccc(S(=O)(=O)Nc2ccccn2)cc1", "cytotoxicity call": "inactive"}
{"smiles": "Cc1noc(C)c1NC(=O)Nc1ccc2c(c1)C(=O)N([C@H](C)CO)C[C@H](C)[C@@H](CN(C)C(=O)Nc1c(C)noc1C)OCCCC[C@@H](C)O2", "cytotoxicity call": "inactive"}
{"smiles": "C[C@H]1CN([C@@H](C)CO)S(=O)(=O)c2ccc(C3=CCCC3)cc2O[C@@H]1CN(C)S(=O)(=O)c1cn(C)cn1", "cytotoxicity call": "inactive"}
{"smiles": "C[C@@H]1CCCCO[C@H](CN(C)C(=O)C2CCCCC2)[C@H](C)CN([C@H](C)CO)C(=O)c2cc(NC(=O)c3ccccc3)ccc2O1", "cytotoxicity call": "inactive"}
{"smiles": "C[C@H]1CN([C@@H](C)CO)C(=O)Cc2cc(NC(=O)Nc3cccc4ccccc34)ccc2O[C@H]1CN(C)Cc1ccc2c(c1)OCO2", "cytotoxicity call": "inactive"}
{"smiles": "C[C@H]1CCCCO[C@H](CN(C)Cc2ccc(Cl)c(Cl)c2)[C@@H](C)CN([C@@H](C)CO)C(=O)c2cc(NC(=O)c3ccccc3)ccc2O1", "cytotoxicity call": "inactive"}
{"smiles": "C[C@H](CO)N1C[C@H](C)[C@@H](CN(C)S(=O)(=O)c2ccc(F)cc2)Oc2ccc(NS(=O)(=O)c3ccccc3)cc2CC1=O", "cytotoxicity call": "inactive"}
{"smiles": "COc1ccc(S(=O)(=O)Nc2ccc3c(c2)CC(=O)N([C@@H](C)CO)C[C@@H](C)[C@@H](CN(C)Cc2ccc(C(=O)O)cc2)O3)cc1", "cytotoxicity call": "inactive"}
{"smiles": "C[C@H](CO)N1C[C@H](C)[C@H](CN(C)S(=O)(=O)c2ccc(C#N)cc2)Oc2ncc(C#Cc3cccc(F)c3)cc2C1=O", "cytotoxicity call": "inactive"}
{"smiles": "COc1ccc(NC(=O)Nc2cccc3c2O[C@H](CN(C)C(=O)Nc2ccc(C(F)(F)F)cc2)[C@@H](C)CN([C@@H](C)CO)C3=O)cc1", "cytotoxicity call": "inactive"}
{"smiles": "CC(C)NC(=O)N(C)C[C@H]1Oc2ccc(NS(=O)(=O)c3ccccc3)cc2C(=O)N([C@@H](C)CO)C[C@@H]1C", "cytotoxicity call": "inactive"}
{"smiles": "C[C@@H]1CN([C@H](C)CO)C(=O)c2cc(NC(=O)Cc3ccccc3)ccc2O[C@H]1CN(C)S(=O)(=O)c1ccccc1", "cytotoxicity call": "inactive"}
{"smiles": "C[C@H]1CN([C@@H](C)CO)S(=O)(=O)c2ccc(-c3cccc(C#N)c3)cc2O[C@@H]1CN(C)C(=O)c1ccncc1", "cytotoxicity call": "inactive"}
{"smiles": "C[C@@H]1CN([C@H](C)CO)C(=O)Cc2cc(NC(=O)Nc3ccccc3)ccc2O[C@H]1CN(C)Cc1ccc(-c2ccccc2)cc1", "cytotoxicity call": "inactive"}
{"smiles": "Cc1noc(C)c1S(=O)(=O)N(C)C[C@H]1Oc2ccc(NC(=O)c3ccncc3)cc2CC(=O)N([C@H](C)CO)C[C@@H]1C", "cytotoxicity call": "inactive"}
{"smiles": "S=C1NCN(CCc2ccccc2)CN1", "cytotoxicity call": "inactive"}
{"smiles": "C[C@@H]1CCCCO[C@@H](CN(C)C(=O)CCCN(C)C)[C@@H](C)CN([C@H](C)CO)C(=O)c2cc(NS(C)(=O)=O)ccc2O1", "cytotoxicity call": "inactive"}
{"smiles": "Cc1ccc(S(=O)(=O)N(C)C[C@@H]2Oc3ncc(C#Cc4ccc(F)cc4)cc3C(=O)N([C@H](C)CO)C[C@@H]2C)cc1", "cytotoxicity call": "inactive"}
{"smiles": "CC(C)CC#Cc1ccc2c(c1)O[C@H](CN(C)C(=O)Cc1ccccn1)[C@@H](C)CN([C@@H](C)CO)S2(=O)=O", "cytotoxicity call": "inactive"}
{"smiles": "COc1ccccc1OCC(O)CO", "note": "(centres undefined)", "cytotoxicity call": "inactive"}
{"smiles": "CCCN(C)C[C@@H]1OCCCC[C@@H](C)Oc2ccc(NC(=O)Nc3ccc(C(F)(F)F)cc3)cc2C(=O)N([C@H](C)CO)C[C@H]1C", "cytotoxicity call": "inactive"}
{"smiles": "COc1ccc(C)c2c1CCCC2=O", "cytotoxicity call": "inactive"}
{"smiles": "C[C@@H]1CCCCO[C@@H](CN(C)S(=O)(=O)c2ccc(Cl)cc2)[C@H](C)CN([C@@H](C)CO)C(=O)c2cc(NS(=O)(=O)c3cccs3)ccc2O1", "cytotoxicity call": "active"}
{"smiles": "C[C@@H]1CN([C@@H](C)CO)C(=O)c2cc(NC(=O)CCCN(C)C)ccc2O[C@@H](C)CCCCO[C@H]1CN(C)Cc1ccc(C(F)(F)F)cc1", "cytotoxicity call": "inactive"}
{"smiles": "CO[C@H](CN(C)C(=O)C1CCOCC1)[C@@H](C)CN(C(=O)Nc1ccc(C(F)(F)F)cc1)[C@@H](C)CO", "cytotoxicity call": "inactive"}
{"smiles": "C[C@@H]1CCCCO[C@H](CN(C)Cc2ccc(C(F)(F)F)cc2)[C@H](C)CN([C@@H](C)CO)C(=O)c2cc(NC(=O)Nc3ccc4c(c3)OCO4)ccc2O1", "cytotoxicity call": "active"}
{"smiles": "Nc1nnc([C@H]2CCCO2)o1", "cytotoxicity call": "inactive"}
{"smiles": "C[C@@H]1CN([C@@H](C)CO)C(=O)c2cc(NC(=O)Nc3cccc4ccccc34)ccc2O[C@H]1CN(C)Cc1ccc(Oc2ccccc2)cc1", "cytotoxicity call": "inactive"}
{"smiles": "CC(C)NC(=O)N(C)C[C@H]1Oc2c(NS(=O)(=O)c3cn(C)cn3)cccc2C(=O)N([C@@H](C)CO)C[C@@H]1C", "cytotoxicity call": "inactive"}
{"smiles": "COc1ccccc1Nc1nc(-c2ccc(Cl)cc2)cs1", "cytotoxicity call": "inactive"}
{"smiles": "C[C@H](CO)N1C[C@H](C)[C@H](CN(C)Cc2ccncc2)Oc2ccc(NS(=O)(=O)c3ccccc3)cc2C1=O", "cytotoxicity call": "inactive"}
{"smiles": "COc1ccc(NC(=O)N(C)C[C@@H]2OCCCC[C@H](C)Oc3ccc(NS(=O)(=O)c4cccs4)cc3C(=O)N([C@@H](C)CO)C[C@@H]2C)cc1", "cytotoxicity call": "inactive"}
{"smiles": "Cc1ccc2nc(SCc3ccc4ccccc4c3)[nH]c2c1", "cytotoxicity call": "active"}
{"smiles": "C[C@H](CO)N1C[C@H](C)[C@@H](CN(C)S(=O)(=O)c2ccc(Cl)cc2)OCCCC[C@H](C)Oc2ccc(NC(=O)Cc3ccccc3)cc2C1=O", "cytotoxicity call": "active"}
{"smiles": "C=CC[C@@H](CC(=O)N[C@H](CO)Cc1ccccc1)C(=O)N[C@H](COC(=O)[C@@H](CC=C)Cc1ccc(F)cc1)Cc1c[nH]c2ccccc12", "cytotoxicity call": "inactive"}
{"smiles": "Cc1ccc(S(=O)(=O)Nc2ccc3c(c2)C(=O)N([C@H](C)CO)C[C@H](C)[C@H](CN(C)Cc2ccc4c(c2)OCO4)OCCCC[C@@H](C)O3)cc1", "cytotoxicity call": "inactive"}
{"smiles": "C[C@H](CO)N1C[C@H](C)[C@H](CN(C)Cc2ccncc2)Oc2c(NC(=O)c3cnccn3)cccc2C1=O", "cytotoxicity call": "inactive"}
